Test results taken from PubChem BioAssay (NCI).
This is part of a sample that, as a whole, favours compounds with a hit. Of some 79,000 tested, about 15% had one in any assay. Active and inactive are the calls of the source. Rule as the data show it: active = growth inhibition above about 70%; inactive = the rest.

Assays:
[1] = NCI Yeast Anticancer Drug Screen. Data for the rad52 strain (AID 147);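 also: 0% = growth of vehicle-treated control cultures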; details: S. cerevisiae rad52 mutant growth inhibition, hits give high values
Method in brief: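 Measured: yeast growth inhibition. System: strain with a defined DNA damage repair alteration. Reference: vehicle-treated control cultures.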

[2] = NCI Yeast Anticancer Drug Screen. Data for the wt1 strain (AID 149);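 also: 0% = growth of vehicle-treated wt1 cultures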; details: S. cerevisiae wt1 strain (SPY 50644) growth inhibition, hits give high values
Method in brief: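 wt1 yeast, compound-treated; % growth inhibition vs vehicle control.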

[3] = NCI Yeast Anticancer Drug Screen. Data for the rad50EPP+ strain (AID 151);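 also: 0% = growth of vehicle-treated control cultures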; details: S. cerevisiae rad50 mutant strain, hits give high values
Method in brief: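 One strain with a rad50 alteration (rad50EPP+) was compound-treated, its growth then compared to that of vehicle controls.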

[4] = NCI Yeast Anticancer Drug Screen. Data for the mgt1 strain (AID 153); details: S. cerevisiae mgt1 mutant growth inhibition, hits give high values
Method in brief: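 After exposure of the mgt1 yeast mutant to compound, growth was measured and reported as inhibition compared with vehicle controls.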

[5] = NCI Yeast Anticancer Drug Screen. Data for the rad50 strain (AID 155);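 also: 0% = growth of vehicle-only cultures of the same strain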; details: S. cerevisiae rad50 strain growth inhibition, hits give high values
Method in brief: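 Genetically altered yeast (DNA repair pathway); compound treatment; growth inhibition vs vehicle ctrl.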

[6] = NCI Yeast Anticancer Drug Screen. Data for the mec2-1 strain (AID 157); details: S. cerevisiae mec2-1 strain, hits give high values
Method in brief: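 Test agents were screened against the mec2-1 yeast strain, with defined DNA repair or cell cycle alteration. Growth was scored as inhibition against vehicle-only controls.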

[7] = NCI Yeast Anticancer Drug Screen. Data for the rad14 strain (AID 159);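 also: 0% = growth of vehicle-treated control cultures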; details: S. cerevisiae rad14 strain growth inhibition, hits give high values
Method in brief: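 Test compounds were applied to a repair-deficient yeast strain. Its growth was then compared with that of cultures given vehicle alone, and inhibition was expressed relative to those controls.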

[8] = NCI Yeast Anticancer Drug Screen. Data for the sgs1 mgt1 strain (AID 161);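 also: 0% = growth of cultures given vehicle only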; details: S. cerevisiae sgs1 mgt1 strain, hits give high values
Method in brief: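 Genetically altered yeast, compound exposure, growth inhibition relative to vehicle.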

[9] = NCI Yeast Anticancer Drug Screen. Data for the CLN2oe strain (AID 163);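 also: 0% = growth of vehicle-only control cultures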; details: S. cerevisiae CLN2oe strain, hits give high values
Method in brief: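 Here, growth inhibition in a cell-cycle-altered yeast strain after compound exposure was quantified against vehicle control growth.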

[10] = NCI Yeast Anticancer Drug Screen. Data for the cln2 rad14 strain (AID 165);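 also: 0% = growth equal to vehicle treated cultures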; details: S. cerevisiae cln2 rad14 strain, hits give high values
Method in brief: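 Growth of compound-exposed yeast (cln2 rad14 genotype) measured and expressed as inhibition relative to vehicle.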

[11] = NCI Yeast Anticancer Drug Screen. Data for the bub3 strain (AID 167); details: S. cerevisiae bub3 mutant strain, hits give high values
Method in brief: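 Yeast carrying a defined mutation is treated with each compound, and growth is compared with that of vehicle-exposed cells to give inhibition.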

[12] = NCI Yeast Anticancer Drug Screen. Data for the wt2 strain (AID 169);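 also: 0% = growth of vehicle-treated yeast cultures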; details: S. cerevisiae wt2 strain growth inhibition, hits give high values
Method in brief: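 Genetically defined yeast strains from a DNA-repair/cell-cycle panel were used. Compound-exposed yeast growth was measured, and the inhibition was calculated relative to vehicle treatment.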

[13] = NCI Yeast Anticancer Drug Screen. Data for the mlh1 strain (AID 171);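 also: 0% = growth of vehicle-treated control cultures of the same strain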; details: S. cerevisiae mlh1 strain growth inhibition, hits give high values
Method in brief: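 Here the genetically defined yeast mutant is grown with each compound, and the extent to which its growth falls below that of vehicle-exposed cells is reported.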

[14] = NCI Yeast Anticancer Drug Screen. Data for the sgs1 strain (AID 173);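 also: 0% = growth of vehicle-only control cultures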; details: S. cerevisiae sgs1 mutant, hits give high values
Method in brief: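 Relative growth inhibition, referenced to vehicle, was determined in a yeast strain with a defined alteration affecting DNA damage repair or cell cycle control after compound exposure.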

[15] = NCI Yeast Anticancer Drug Screen. Data for the mlh1 rad18 strain (AID 175); details: S. cerevisiae mlh1 rad18 strain growth inhibition, hits give high values
Method in brief: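 In this whole-cell yeast screen, a strain with altered DNA damage repair is challenged with compound, and its growth is measured against matched vehicle-treated controls.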

[16] = NCI Yeast Anticancer Drug Screen. Data for the rad18 strain (AID 177); details: S. cerevisiae rad18 mutant growth inhibition, hits give high values
Method in brief: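 Screen uses a yeast strain with a defined lesion in DNA damage repair; compound effect is read as loss of growth compared to untreated vehicle cultures.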

[17] = at 5.0 µM (retest, dose inferred, filed as 0.5)
[18] = at 50.0 µM (retest, dose inferred, filed as 5.0)

Measured: growth inhibition

CCOc1c(N=Nc2ccccc2OC)c(C)nn1C(=S)S
active: [1]; at 100.0 µM 79% | [3]; at 100.0 µM 79% | [4]; at 100.0 µM 74% | [5]; at 50.0 µM 98.5% | [6]; at 50.0 µM 97.8% | [7]; at 100.0 µM 78% | [8]; at 50.0 µM 97.7% | [10]; at 50.0 µM 98% | [11]; at 50.0 µM 98% | [12]; at 100.0 µM 75% | [14]; at 100.0 µM 86% | [15]; at 50.0 µM 98.3% | [16]; at 100.0 µM 70%
inactive: [1]; at 1.2 µM 0% | [1]; at 3.7 µM 3% | [1]; at 11.0 µM 11% | [1]; at 33.0 µM 39% | [2]; at 1.2 µM -1% | [2]; at 3.7 µM 1% | [2]; at 11.0 µM 4% | [2]; at 33.0 µM 17% | [2]; at 100.0 µM 52% | [3]; at 1.2 µM 2% | [3]; at 3.7 µM 14% | [3]; at 11.0 µM 26% | [3]; at 33.0 µM 54% | [4]; at 1.2 µM -2% | [4]; at 3.7 µM 1% | [4]; at 11.0 µM 3% | [4]; at 33.0 µM 18% | [5]; at 1.2 µM -1% | [5]; at 3.7 µM -1% | [5]; [17] -2% | [5]; at 11.0 µM 8% | [5]; at 33.0 µM 22% | [5]; [18] 36% | [5]; at 100.0 µM 65% | [6]; at 1.2 µM -1% | [6]; at 3.7 µM 0% | [6]; [17] -7% | [6]; at 11.0 µM 2% | [6]; at 33.0 µM 19% | [6]; [18] 4% | [6]; at 100.0 µM 60% | [7]; at 1.2 µM 4% | [7]; at 3.7 µM -1% | [7]; at 11.0 µM 4% | [7]; at 33.0 µM 4% | [8]; [17] 4% | [8]; [18] 49% | [9]; at 1.2 µM -6% | [9]; at 3.7 µM 0% | [9]; at 11.0 µM -3% | [9]; at 33.0 µM 7% | [9]; at 100.0 µM 59% | [10]; [17] -45% | [10]; [18] 4% | [11]; at 1.2 µM -7% | [11]; at 3.7 µM -1% | [11]; [17] -25% | [11]; at 11.0 µM 15% | [11]; at 33.0 µM 34% | [11]; [18] 50% | [11]; at 100.0 µM 67% | [12]; at 1.2 µM 0% | [12]; at 3.7 µM 3% | [12]; at 11.0 µM 10% | [12]; at 33.0 µM 32% | [13]; at 1.2 µM -3% | [13]; at 3.7 µM 0% | [13]; at 11.0 µM 4% | [13]; at 33.0 µM 4% | [13]; at 100.0 µM 65% | [14]; at 1.2 µM -1% | [14]; at 3.7 µM 3% | [14]; at 11.0 µM 14% | [14]; at 33.0 µM 45% | [15]; [17] -30% | [15]; [18] 56% | [16]; at 1.2 µM -11% | [16]; at 3.7 µM -3% | [16]; at 11.0 µM 4% | [16]; at 33.0 µM 32%

CC(C)OC(=O)Nc1ccc2nc(-c3cscn3)[nH]c2c1
inactive: [1]; at 1.2 µM -3% | [1]; at 3.7 µM -5% | [1]; at 11.0 µM -3% | [1]; at 33.0 µM 1% | [2]; at 1.2 µM -1% | [2]; at 3.7 µM 3% | [2]; at 11.0 µM -1% | [2]; at 33.0 µM -2% | [2]; at 100.0 µM 50% | [3]; at 1.2 µM 9% | [3]; at 3.7 µM 16% | [3]; at 11.0 µM 23% | [3]; at 33.0 µM 31% | [3]; at 100.0 µM 44% | [4]; at 1.2 µM -5% | [4]; at 3.7 µM -7% | [4]; at 11.0 µM -15% | [4]; at 33.0 µM 4% | [5]; at 1.2 µM -1% | [5]; at 3.7 µM -1% | [5]; [17] -4% | [5]; at 11.0 µM -3% | [5]; at 33.0 µM 10% | [5]; [18] 51% | [5]; at 50.0 µM 17.8% | [6]; at 1.2 µM 2% | [6]; at 3.7 µM 5%
active: [1]; at 100.0 µM 87% | [4]; at 100.0 µM 98% | [5]; at 100.0 µM 90%
